Source: PubChem BioAssay (Tox21)
Inconclusive results are not listed. Active and inactive are the calls of the source. Unless noted, calls come from the whole dose curve; as a rule, active = well fitted curve in the direction sought with a large enough effect in the repeat runs; inconclusive = weak or mixed curves; inactive = no such curve, though single readings can be large; an effect the other way counts as inactive or inconclusive.

What was measured:
[1] = biological target: Androgen receptor (Homo sapiens) (UniProt P10275); experiment: qHTS assay to identify small molecule agonists of the androgen receptor (AR) signaling pathway in the presence of an antagonist (AID 1259381; calls by dose curve; note: nearly all actives have a fitted effect of over 15% in size)
Sequence of Androgen receptor (Homo sapiens) (P10275 whole entry, looked up): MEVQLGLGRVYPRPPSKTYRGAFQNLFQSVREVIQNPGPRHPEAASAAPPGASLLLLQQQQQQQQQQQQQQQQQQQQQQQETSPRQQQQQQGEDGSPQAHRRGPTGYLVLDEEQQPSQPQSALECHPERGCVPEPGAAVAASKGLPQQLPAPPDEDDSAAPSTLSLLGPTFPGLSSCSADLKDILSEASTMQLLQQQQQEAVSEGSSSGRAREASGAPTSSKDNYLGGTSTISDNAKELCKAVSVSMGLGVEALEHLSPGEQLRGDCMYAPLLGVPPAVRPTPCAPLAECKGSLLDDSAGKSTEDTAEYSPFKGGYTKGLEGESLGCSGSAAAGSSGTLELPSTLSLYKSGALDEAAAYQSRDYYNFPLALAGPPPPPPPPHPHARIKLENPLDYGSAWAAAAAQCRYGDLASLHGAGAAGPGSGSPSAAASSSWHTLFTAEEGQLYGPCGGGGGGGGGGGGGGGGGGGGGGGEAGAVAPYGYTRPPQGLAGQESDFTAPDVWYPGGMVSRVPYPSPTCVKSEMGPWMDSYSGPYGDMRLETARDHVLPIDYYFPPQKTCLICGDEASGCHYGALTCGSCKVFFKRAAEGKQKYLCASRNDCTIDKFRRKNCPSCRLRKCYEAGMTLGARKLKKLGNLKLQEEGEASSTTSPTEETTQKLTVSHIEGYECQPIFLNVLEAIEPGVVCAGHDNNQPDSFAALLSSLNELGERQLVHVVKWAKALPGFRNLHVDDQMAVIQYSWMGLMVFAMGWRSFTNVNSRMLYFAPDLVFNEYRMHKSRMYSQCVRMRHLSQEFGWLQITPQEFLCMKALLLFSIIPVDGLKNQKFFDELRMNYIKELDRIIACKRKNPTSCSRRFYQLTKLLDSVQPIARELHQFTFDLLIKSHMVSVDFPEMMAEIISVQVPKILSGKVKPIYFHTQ
In short: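 Agonist-mode confirmation screen: human MDA-kb2 cells stably expressing luciferase under an MMTV promoter bearing AR and GR response elements, co-treated with 3.0uM nilutamide (final). Luminescence measured after 16hr compound incubation.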

[2] = qHTS assay to identify small molecule antagonists of the estrogen receptor beta (ER-beta) signaling pathway - cell viability counter screen (AID 1259382);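 note: HEK293T cells carrying ER-beta-UAS-bla reporter stimulated with estradiol; series mostly up to about 92 µM; nearly all actives have a fitted effect of over 55% in size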
In short: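 Cytotoxicity counter screen multiplexed with the beta-lactamase antagonist assay: GripTite HEK293T ER-beta-bla cells were treated 16 hr with test chemicals in the presence of 1nM 17-beta-estradiol, and viability was measured by CellTiter-Glo.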

[3] = biological target: Estrogen receptor (Homo sapiens) (UniProt P03372); experiment: qHTS assay to identify small molecule agonists of the estrogen receptor alpha (ER-alpha) signaling pathway in the presence of an antagonist (AID 1259383; calls by dose curve; note: top concentration of the series differs between compounds; nearly all actives have a fitted effect of over 15% in size)
Sequence of Estrogen receptor (Homo sapiens) (P03372 whole entry, looked up): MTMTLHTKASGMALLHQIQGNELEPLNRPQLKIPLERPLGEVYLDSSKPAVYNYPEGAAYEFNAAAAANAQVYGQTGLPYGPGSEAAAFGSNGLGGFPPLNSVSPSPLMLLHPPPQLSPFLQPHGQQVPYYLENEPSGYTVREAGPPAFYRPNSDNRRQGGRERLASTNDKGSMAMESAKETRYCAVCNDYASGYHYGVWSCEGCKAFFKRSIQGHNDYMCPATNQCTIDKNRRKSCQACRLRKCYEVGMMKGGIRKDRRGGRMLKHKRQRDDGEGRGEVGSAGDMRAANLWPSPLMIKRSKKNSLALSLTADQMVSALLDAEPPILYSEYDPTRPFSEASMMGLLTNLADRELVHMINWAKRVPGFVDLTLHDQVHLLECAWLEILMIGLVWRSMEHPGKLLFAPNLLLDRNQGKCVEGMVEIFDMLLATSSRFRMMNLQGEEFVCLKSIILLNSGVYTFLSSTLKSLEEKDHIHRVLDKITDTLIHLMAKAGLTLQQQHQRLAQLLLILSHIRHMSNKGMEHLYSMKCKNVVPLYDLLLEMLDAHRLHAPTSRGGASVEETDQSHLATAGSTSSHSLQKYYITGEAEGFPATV
In short: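 Agonist-mode confirmation in the presence of the ER antagonist ICI-182,780 at 10.0nM final. Breast-derived VM7Luc4E2 reporter cells were exposed to compounds for 22hr, and ERE-driven luciferase was quantified by luminescence.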

[4] = qHTS assay to identify small molecule agonists or antagonists of the thyroid stimulating hormone receptor (TSHR) signaling pathway - wild type cell line counter screen (AID 1259384; calls by dose curve)
In short: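 Wild-type HEK293 cells were plated 18 h at 37 C/5% CO2, pin-dosed with compound plus Ro20-1724 medium, held 30 min at room temperature, then given cAMP-d2 and anti-cAMP-cryptate; fluorescence was read after 1 h. Fifteen concentrations, triplicate.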

[5] = biological target: Thyrotropin receptor (Homo sapiens) (UniProt P16473); experiment: qHTS assay to identify small molecule antagonists of the thyroid stimulating hormone receptor (TSHR) signaling pathway (AID 1259385; calls by dose curve; note: nearly all actives have a fitted effect of over 20% in size)
Sequence of Thyrotropin receptor (Homo sapiens) (P16473 whole entry, looked up): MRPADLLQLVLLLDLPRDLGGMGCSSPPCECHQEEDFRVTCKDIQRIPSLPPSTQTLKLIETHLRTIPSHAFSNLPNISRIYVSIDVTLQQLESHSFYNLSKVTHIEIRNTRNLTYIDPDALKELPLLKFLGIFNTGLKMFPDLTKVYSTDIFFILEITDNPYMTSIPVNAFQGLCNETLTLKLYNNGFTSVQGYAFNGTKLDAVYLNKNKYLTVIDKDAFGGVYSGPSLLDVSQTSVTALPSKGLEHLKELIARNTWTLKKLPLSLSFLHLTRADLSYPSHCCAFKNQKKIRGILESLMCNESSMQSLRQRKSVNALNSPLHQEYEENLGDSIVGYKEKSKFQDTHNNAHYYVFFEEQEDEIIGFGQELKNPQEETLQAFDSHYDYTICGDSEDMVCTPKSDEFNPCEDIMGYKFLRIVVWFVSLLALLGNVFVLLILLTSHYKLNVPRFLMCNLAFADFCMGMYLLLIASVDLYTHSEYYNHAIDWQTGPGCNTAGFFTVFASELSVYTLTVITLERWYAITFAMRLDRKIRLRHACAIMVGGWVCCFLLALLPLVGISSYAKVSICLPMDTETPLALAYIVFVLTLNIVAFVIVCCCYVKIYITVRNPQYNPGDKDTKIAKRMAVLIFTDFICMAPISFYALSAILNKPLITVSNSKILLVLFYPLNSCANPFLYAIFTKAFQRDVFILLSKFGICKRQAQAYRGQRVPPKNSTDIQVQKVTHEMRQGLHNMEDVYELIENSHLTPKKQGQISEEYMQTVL
In short: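 TSHR-HEK293 cells were plated and held 18 h at 37C/5% CO2, then given compound plus Ro20-1724 and stimulated with TSH at 1.5 ng/mL final. After 30 min at room temperature, cAMP was detected with cAMP-d2/anti-cAMP-cryptate (1 h) by fluorescence.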

[6] = qHTS assay to identify small molecule agonists of the estrogen receptor alpha (ER-alpha) signaling pathway in the presence of an antagonist - cell viability counter screen (AID 1259386);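 note: series mostly up to about 92 µM; cells exposed to compounds for 22 h at 37 °C before the viability read; nearly all actives have a fitted effect of over 30% in size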
In short: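 Cytotoxicity was measured in parallel with the ERE-luciferase agonist screen, in the same wells. The cells were VM7Luc4E2, which endogenously express ER-alpha, and treatment was with compounds plus 10.0nM ICI-182,780 for 22hr.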

[7] = biological target: Progesterone receptor (Homo sapiens) (UniProt P06401); experiment: qHTS assay to identify small molecule agonists of the progesterone receptor (PR) signaling pathway (AID 1346784; calls by dose curve; note: nearly all actives have a fitted effect of over 30% in size)
Sequence of Progesterone receptor (Homo sapiens) (P06401 whole entry, looked up): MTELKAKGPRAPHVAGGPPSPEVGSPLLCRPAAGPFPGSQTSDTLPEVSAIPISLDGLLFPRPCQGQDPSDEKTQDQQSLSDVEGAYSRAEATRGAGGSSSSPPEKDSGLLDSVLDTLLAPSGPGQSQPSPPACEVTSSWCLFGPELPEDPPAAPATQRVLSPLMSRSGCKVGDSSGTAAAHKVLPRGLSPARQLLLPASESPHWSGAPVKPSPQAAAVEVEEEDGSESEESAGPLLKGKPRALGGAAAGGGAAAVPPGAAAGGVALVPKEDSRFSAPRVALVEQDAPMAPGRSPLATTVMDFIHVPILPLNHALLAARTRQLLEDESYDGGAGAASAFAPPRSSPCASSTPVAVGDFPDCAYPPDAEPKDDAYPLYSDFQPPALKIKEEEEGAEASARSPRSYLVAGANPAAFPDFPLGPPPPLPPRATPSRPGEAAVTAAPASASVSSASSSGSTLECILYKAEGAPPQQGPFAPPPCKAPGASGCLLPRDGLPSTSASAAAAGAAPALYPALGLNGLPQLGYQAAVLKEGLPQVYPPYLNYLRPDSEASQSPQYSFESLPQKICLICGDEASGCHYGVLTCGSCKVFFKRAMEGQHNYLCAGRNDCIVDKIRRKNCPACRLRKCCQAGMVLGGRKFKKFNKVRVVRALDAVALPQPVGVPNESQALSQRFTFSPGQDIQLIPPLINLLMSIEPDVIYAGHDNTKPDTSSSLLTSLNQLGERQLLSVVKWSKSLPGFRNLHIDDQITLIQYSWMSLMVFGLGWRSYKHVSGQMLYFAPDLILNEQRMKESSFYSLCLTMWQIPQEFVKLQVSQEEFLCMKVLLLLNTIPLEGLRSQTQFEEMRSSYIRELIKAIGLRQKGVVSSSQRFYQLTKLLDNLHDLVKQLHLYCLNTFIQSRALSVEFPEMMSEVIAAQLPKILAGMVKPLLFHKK
In short: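 Beta-lactamase reporter read-out: after 16 hr compound treatment at 37C and a further 2 hr at room temperature with LiveBLAzer B/G FRET substrate, fluorescence was measured in PR-UAS-bla HEK 293T cells grown in 2% charcoal-stripped serum.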

[8] = biological target: Progesterone receptor (Homo sapiens) (UniProt P06401); experiment: qHTS assay to identify small molecule antagonists of the progesterone receptor (PR) signaling pathway (AID 1346795; active = well fitted inhibition curve with a large enough effect in the signal ratio in the repeat runs, not every such curve was filed as active; the % refers to the signal ratio)
In short: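 Read-out is fluorescence from the LiveBLAzer B/G FRET substrate, cleaved by a UAS-controlled beta-lactamase in PR-UAS-bla HEK293T cells after 16 hr exposure to compound plus 1 nM promegestone (final), followed by 2 hr at room temperature.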

[9] = qHTS assay to identify small molecule agonists of the progesterone receptor (PR) signaling pathway - cell viability counter screen (AID 1346799; calls by dose curve; note: nearly all actives have a fitted effect of over 45% in size)
In short: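 Luminescence from CellTiter-Glo, added after the beta-lactamase FRET read in the same wells, gave cytotoxicity in PR-UAS-bla HEK293T cells treated with compounds for 16 hr at 37C.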

[10] = qHTS assay to identify small molecule agonists of the TGF-beta/Smad signaling pathway - cell viability counter screen (AID 1346829); note: top concentration of the series differs between compounds; nearly all actives have a fitted effect of over 45% in size
In short: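 HEK 293T SBE-bla line, 5 hr compound exposure at 37 C, multiplexed CellTiter-Glo viability read by luminescence.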

[11] = qHTS assay to identify small molecule agonists of the TGF-beta/Smad signaling pathway (AID 1346859; active = well fitted activation curve with a large enough effect in the signal ratio in the repeat runs, not every such curve was filed as active; the % refers to the signal ratio; note: series mostly up to about 77 µM)
In short: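 SBE-bla HEK 293T, 4,000 cells/well, plated o/n; cpd in DMSO, 5 hr, 37 C/5% CO2; B/G FRET substrate 2 hr RT; ex 405, em 460/530 nm.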

[12] = biological target: Thyrotropin-releasing hormone receptor (Homo sapiens) (UniProt P34981); experiment: qHTS assay to identify small molecule antagonists of the thyrotropin-releasing hormone receptor (TRHR) signaling pathway (AID 1346877; active = well fitted inhibition curve with a large enough effect in the repeat runs, not every such curve was filed as active; note: series mostly up to about 51 µM)
Sequence of Thyrotropin-releasing hormone receptor (Homo sapiens) (P34981 whole entry, looked up): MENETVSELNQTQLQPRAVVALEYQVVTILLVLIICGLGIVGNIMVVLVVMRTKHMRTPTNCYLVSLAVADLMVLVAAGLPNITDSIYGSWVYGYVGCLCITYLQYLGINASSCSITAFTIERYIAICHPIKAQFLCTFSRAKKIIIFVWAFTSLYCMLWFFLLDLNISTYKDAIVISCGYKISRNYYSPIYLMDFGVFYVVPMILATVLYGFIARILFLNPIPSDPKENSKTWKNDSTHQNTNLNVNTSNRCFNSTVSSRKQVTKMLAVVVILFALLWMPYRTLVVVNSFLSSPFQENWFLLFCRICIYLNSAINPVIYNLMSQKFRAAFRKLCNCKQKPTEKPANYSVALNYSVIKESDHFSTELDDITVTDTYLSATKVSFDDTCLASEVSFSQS
In short: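 Antagonism is measured as suppression of the calcium response to 1 nM TRH in TRHR-HEK293 cells that have been dye-loaded for 2 h at 37 °C after overnight plating. Each compound is tested at 15 concentrations in triplicate.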

[13] = biological target: Thyrotropin-releasing hormone receptor (Homo sapiens) (UniProt P34981); experiment: qHTS assay to identify small molecule agonists of the thyrotropin-releasing hormone receptor (TRHR) signaling pathway (AID 1346891; calls by dose curve; note: series mostly up to about 58 µM)
In short: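 Intracellular calcium rise, read as fluorescence every second for 3 min, served as the agonist signal in dye-loaded HEK293 cells expressing TRHR; each compound ran at 15 concentrations in triplicate.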

[14] = Human pregnane X receptor (PXR) small molecule agonists, qHTS cell viability counter screen (AID 1346977); note: nearly all actives have a fitted effect of over 50% in size
In short: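 PXR-Luc HepG2, 2,000 cells/well, 5% charcoal-stripped FBS; 5hr settle; cpd 24hr, 37C/5% CO2; CellTiter-Fluor at 23hr, read 1hr later (fluorescence).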

[15] = Caspase-3/7 induction in HepG2 cells by small molecules, qHTS assay (AID 1346978); note: nearly all actives have a fitted effect of over 15% in size
In short: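 Wild-type HepG2 cells (2,000/well) were settled 5 h at 37 C, 5% CO2, then exposed to compounds in DMSO for 17 h. Caspase-3/7 activity was read by luminescence 30 min after adding Caspase-Glo 3/7 reagent at room temperature.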

[16] = Caspase-3/7 induction in CHO-K1 cells by small molecules, qHTS cell viability counter screen (AID 1346979); note: nearly all actives have a fitted effect of over 35% in size
In short: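 Cells (CHO-K1, wild type) are plated at 1,500 per well and incubated 5hr. Test compounds in DMSO are then pinned in, followed by 16hr at 37C and 5% CO2. Viability is read by CellTiter-Fluor fluorescence after 1hr.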

[17] = Caspase-3/7 induction in CHO-K1 cells by small molecules, qHTS assay (AID 1346980); note: nearly all actives have a fitted effect of over 15% in size
In short: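 Wild-type cells were seeded at 1,500 per well and settled 5 hr at 37 C, 5% CO2, then exposed to DMSO-dissolved compounds for 17 hr. Caspase-Glo 3/7 reagent was added, and luminescence was read after 30min at room temperature.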

[18] = Caspase-3/7 induction in HepG2 cells by small molecules, qHTS cell viability counter screen (AID 1346981); note: series mostly up to about 92 µM; nearly all actives have a fitted effect of over 30% in size
In short: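 Cell viability is measured as a cytotoxicity counter screen alongside the Caspase-Glo 3/7 readout in identical wells. Wild-type HepG2 cells are treated with test compounds for 16 hr at 37 C before CellTiter-Fluor addition and a 1-hr incubation.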

[19] = qHTS assay to identify small molecule antagonists of the TGF-beta/Smad signaling pathway - cell viability counter screen (AID 1346824); note: nearly all actives have a fitted effect of over 50% in size
In short: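 SBE-bla HEK 293T cells were plated overnight at 37 C, then given compounds in DMSO plus TGF-beta1 (added as 0.25 ng/mL solution) for 5 hr. After the bla read, CellTiter-Glo was added to the same wells and luminescence read after 30 min at room temperature.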

[20] = qHTS assay to identify small molecule antagonists of the progesterone receptor (PR) signaling pathway - cell viability counter screen (AID 1346798);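 note: HEK293T PR-UAS-bla cells stimulated with the agonist R5020; series mostly up to about 92 µM; nearly all actives have a fitted effect of over 50% in size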
In short: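 HEK293T PR-UAS-bla, 2% charcoal-stripped FBS; 4 hr pre-plate; cpd + R5020, 16 h 37C; LiveBLAzer read first; then CellTiter-Glo 30 min RT, luminescence.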

Measured: Potency

Nc1ccnc(=O)[nH]1
not listed: [19] | [20]
inactive: all other assays above

Cc1nc2n(c(=O)c1CCN1CCC(C(=O)c3ccc(F)cc3)CC1)CCS2
not listed: [6] | [14] | [20]
inactive: all other assays above

CCNC(=O)/C=C/c1cccc(Br)c1
not listed: [3] | [18]
inactive: all other assays above

O=C1c2ccccc2-c2ccccc21
not listed: [2] | [3]
inactive: all other assays above

CCCCCCCCCCCCCC(=O)OC
not listed: [7]
inactive: all other assays above

O=CN1CCOCC1
not listed: [7] | [9]
inactive: all other assays above

CCCCCCCCCCCCCCCCCCN(C)C
not listed: [12] | [13]
inactive: all other assays above
